Test results reported in PubChem BioAssay.
Activity calls are given as the source filed them. Unless noted, the rule behind the calls is not given here.

How the values were obtained:
[1] = resazurin metabolic signal in HepG2 cells – cell-based, resazurin fluorescence, 24 h, PK04 Diversity Set, profiling panel (AID 1172); conditions: HepG2 viability, higher = more signal
[2] = budding yeast growth changes without added modifier – OD600, strain BY4716, 24 h, basal condition, primary screen (AID 1173); conditions: S. cerevisiae BY4716 growth, OD600, 24 h; higher = more signal, called active from +8 up or from −8 down
[3] = viability profiling in MM1S myeloma cells – cell-based, resazurin fluorescence, basal, 24 h, PK04 Diversity Set, profiling panel (AID 1174); conditions: higher = more signal, called active from +8 up or from −8 down;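 note: MM1S multiple myeloma cell line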
[4] = target: Dihydroorotate dehydrogenase (quinone), mitochondrial (Plasmodium falciparum (isolate 3D7)) (UniProt Q08210); experiment: inhibition of P. falciparum DHODH – biochemical, C-terminal His tag, absorbance 600 nm, primary screen (AID 1175); conditions: PfDHODH enzyme, DCIP absorbance 600 nm; higher = more signal, called active from +8 up or from −8 down;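 note: recombinant parasite enzyme with a five histidine tag at its C terminus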
Dihydroorotate dehydrogenase (quinone), mitochondrial (Plasmodium falciparum (isolate 3D7)), sequence (Q08210 whole entry, looked up): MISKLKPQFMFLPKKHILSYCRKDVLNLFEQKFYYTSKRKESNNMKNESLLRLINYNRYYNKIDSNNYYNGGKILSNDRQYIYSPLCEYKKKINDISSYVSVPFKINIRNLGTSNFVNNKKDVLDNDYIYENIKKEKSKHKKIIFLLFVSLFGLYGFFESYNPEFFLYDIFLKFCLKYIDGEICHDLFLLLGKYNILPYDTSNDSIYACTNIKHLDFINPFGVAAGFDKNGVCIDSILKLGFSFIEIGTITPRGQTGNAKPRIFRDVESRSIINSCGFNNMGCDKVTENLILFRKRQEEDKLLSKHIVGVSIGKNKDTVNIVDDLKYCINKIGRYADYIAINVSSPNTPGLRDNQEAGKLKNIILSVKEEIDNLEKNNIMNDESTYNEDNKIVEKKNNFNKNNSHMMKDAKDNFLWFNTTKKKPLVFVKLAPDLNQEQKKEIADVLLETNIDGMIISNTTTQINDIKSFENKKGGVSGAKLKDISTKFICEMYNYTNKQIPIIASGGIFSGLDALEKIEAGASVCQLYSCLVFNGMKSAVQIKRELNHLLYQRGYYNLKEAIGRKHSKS

[5] = inhibition of PAO1 biofilm formation – strain PAO1, LB-PBS medium, absorbance 600 nm, primary screen (AID 1176); conditions: P. aeruginosa PAO1 growth/biofilm, A600, 12 h; higher = more signal
[6] = growth modulation of vineyard yeast isolate – strain RM11-1a, OD600, basal, 24 h, primary screen (AID 1177);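 note: cultures grown under basal conditions with no added stressor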; conditions: S. cerevisiae RM11-1a growth, OD600, 24 h; higher = more signal, called active from +8 up or from −8 down
[7] = growth of efflux-deficient E. coli DRC39 – strain DRC39, OD650, 24 h, E. coli filamentation inducers, primary screen (AID 1178);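 note: growth measured as culture turbidity by optical density at 650 nm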; conditions: E. coli DRC39 acrAB, higher = more signal, called active from +8 up or from −8 down
[8] = growth of efflux-deficient E. coli DRC39 – strain DRC39, OD650, 48 h, E. coli filamentation inducers, primary screen (AID 1179);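 note: screen aims at cell division blockers that make cells filament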; conditions: E. coli DRC39 delta-acrAB growth, higher = more signal, called active from +8 up or from −8 down
[9] = viability profiling in RPMI8226 myeloma cells – cell-based, resazurin fluorescence, basal, 24 h, PK04 Diversity Set, profiling panel (AID 1180); conditions: higher = more signal;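 note: RPMI8826 multiple myeloma cell line at 5000 cells per well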
[10] = target: E3 ubiquitin-protein ligase XIAP (Homo sapiens) (UniProt P98170); experiment: small molecules binding XIAP protein – biophysical, small-molecule microarray, fluorescence 635 nm, primary screen (AID 1181); conditions: higher = more signal;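 note: score merges 667 nm emission and signal to noise over triplicate slides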
E3 ubiquitin-protein ligase XIAP (Homo sapiens), sequence (P98170 whole entry, looked up, the tested form may be a part): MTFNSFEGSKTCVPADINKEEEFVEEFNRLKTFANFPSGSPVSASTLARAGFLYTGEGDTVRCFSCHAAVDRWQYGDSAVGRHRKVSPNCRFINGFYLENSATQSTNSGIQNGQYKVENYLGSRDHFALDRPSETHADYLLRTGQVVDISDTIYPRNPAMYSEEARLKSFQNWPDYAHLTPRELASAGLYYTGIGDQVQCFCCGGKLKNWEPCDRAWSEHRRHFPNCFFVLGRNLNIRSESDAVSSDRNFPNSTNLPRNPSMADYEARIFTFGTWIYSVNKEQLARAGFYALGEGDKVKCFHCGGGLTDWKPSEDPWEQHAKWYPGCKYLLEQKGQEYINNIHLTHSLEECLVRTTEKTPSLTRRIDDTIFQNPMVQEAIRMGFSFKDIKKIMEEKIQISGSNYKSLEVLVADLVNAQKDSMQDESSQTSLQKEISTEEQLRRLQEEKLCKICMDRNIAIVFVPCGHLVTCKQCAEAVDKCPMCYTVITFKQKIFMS

[11] = tested on: XIP peptide (Xip251-270) binding; experiment: XIP fragment 251-270 binding compounds – biochemical, small-molecule microarray, fluorescence 635/667 nm, 0.1 µg/mL protein, primary screen (AID 1182); conditions: fluorescent protein binding, 635 nm, higher = more signal, called active from +8 up or from −8 down
XIP peptide (Xip251-270) = experiment: compounds binding XIP fragment 251-270 – biochemical, small-molecule microarray, fluorescence 635/667 nm, 0.5 µg/mL protein, primary screen (AID 1183); conditions: fluorescence 635 nm, higher = more signal
[12] = blood-stage malaria parasite viability loss – strain 3D7, DAPI fluorescence, 100 nL, primary screen (AID 1184);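 note: parasites grown inside human red blood cells in medium with human serum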; conditions: P. falciparum 3D7 growth, 3 d, higher = more signal
[13] = target: Homeobox protein Hox-A13 (Mus musculus) (UniProt Q62424); experiment: disruptors of Hoxa13 oligonucleotide interaction – biochemical, fluorescence polarization, labeled oligonucleotide, primary screen (AID 1185); conditions: Hoxa13:DNA binding, 15 min, higher = more signal, called active from +8 up or from −8 down
Homeobox protein Hox-A13 (Mus musculus), sequence (Q62424 whole entry, looked up): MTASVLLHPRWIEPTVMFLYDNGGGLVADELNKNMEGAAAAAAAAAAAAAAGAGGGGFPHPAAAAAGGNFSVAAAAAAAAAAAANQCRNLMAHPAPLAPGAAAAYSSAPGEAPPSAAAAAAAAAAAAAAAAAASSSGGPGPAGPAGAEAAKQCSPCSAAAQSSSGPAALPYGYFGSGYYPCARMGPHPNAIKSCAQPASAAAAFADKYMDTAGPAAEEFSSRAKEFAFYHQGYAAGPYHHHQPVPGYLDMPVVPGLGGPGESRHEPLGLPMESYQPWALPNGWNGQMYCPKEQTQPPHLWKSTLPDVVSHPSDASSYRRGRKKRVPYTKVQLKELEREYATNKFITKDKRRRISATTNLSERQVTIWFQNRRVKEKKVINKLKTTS

[14] = blockers of DNA damage checkpoint Chk1 activation – imaging, HeLa, hydroxyurea, phospho-Chk1 antibody, percent positive cells, primary screen (AID 1186); conditions: hydroxyurea-induced phospho-Chk1 immunofluorescence imaging, higher = more signal
[15] = blockers of DNA damage checkpoint Chk1 activation – imaging, HeLa, hydroxyurea, phospho-Chk1 nuclear intensity, primary screen (AID 1187); conditions: hydroxyurea-induced phospho-Chk1 immunofluorescence imaging, higher = more signal

Row | SMILES | z-score [1] | z-score [2] | z-score [3] | composite z-score [4] | z-score [5] | z-score [6] | z-score [7] | z-score [8] | z-score [9] | composite z-score [10] | composite z-score [11] | composite z-score (XIP peptide (Xip251-270)) | z-score [12] | z-score [13] | z-score [14] | z-score [15]
1 | C=C(CCCC)C(=O)CC[C@H](OC(C)=O)c1ccc(CO)o1 | -0.658 | -0.948 (inactive) | 0.982 (inactive) | -1.66 (inactive) | -0.0221 (inactive) | 0.285 (inactive) | 0.668 (inactive) | -0.968 (inactive) | 0.496 | 0.343 | 0.35 (inactive) | 0.0921 | -1.82 | -3.62 (inactive) | -0.059 (inactive) | -0.222 (inactive)
2 | CCOC(=O)C[C@H]1[C@H](OC(=O)c2ccc(C(=O)c3ccccc3)cc2)[C@@H](NC(=O)c2ccc3ccccc3n2)c2cc(OCCCO)ccc2N1C(=O)c1ccc2ccccc2n1 | 0.44 | -0.0495 (inactive) | 0.433 (inactive) | 0.681 (inactive) | 0.808 (inactive) | 0.081 (inactive) | 0.322 (inactive) | 0.388 (inactive) | 0.416 | -0.0525 | 0.545 (inactive) | 0.613 | -2.55 | -2.61 (inactive) | 0.226 (inactive) | 0.194 (inactive)
3 | COC(=O)c1c2oc(c1C(=O)OC)C(=O)N[C@H](Cc1ccccc1)Cn1nncc1C1(CCCCC1)NC(=O)N[C@H](CO)CC2 | 1.09 | 0.916 (inactive) | 2.4 (inactive) | 0.112 (inactive) | 1.27 (inactive) | 0.416 (inactive) | 0.157 (inactive) | 0.402 (inactive) | 2.19 | 0.0859 | 0.152 (inactive) | -0.0356 | 1.06 | -2.22 (inactive) | -0.971 (inactive) | -0.939 (inactive)
4 | C=CCOC(=O)[C@H]1[C@@H]2C(=O)O[C@@H](c3ccccc3)[C@@H](c3ccccc3)N2[C@@H](c2ccc(OCCOC(=O)[C@@H]3C[C@@H]4C(=O)NCC(=O)N4[C@@H]3c3ccc(O)cc3)cc2)[C@]12C(=O)Nc1ccc(I)cc12 | -0.247 | 0.528 (inactive) | -0.897 (inactive) | 0.31 (inactive) | 2.27 (inactive) | 0.305 (inactive) | -0.641 (inactive) | -0.51 (inactive) | -0.433 | -0.0066 | 0.2 (inactive) | 0.825 | -1.11 | 0.274 (inactive) | 0.147 (inactive) | 0.192 (inactive)
5 | Cc1ccc(S[C@]2(C(=O)NCc3ccccc3)CC(=O)N(Cc3cc(C(F)(F)F)cc(C(F)(F)F)c3)[C@@H]2c2ccc(CO)cc2)cc1 | -0.417 | -0.248 (inactive) | 0.133 (inactive) | 1.01 (inactive) | 0.711 (inactive) | 1.43 (inactive) | -0.244 (inactive) | -0.532 (inactive) | 0.14 | -0.228 | -0.384 (inactive) | 0.365 | -0.398 | -2.38 (inactive) | 0.199 (inactive) | 0.311 (inactive)
6 | COc1ccc([Si](C)(C)[C@H]2[C@H](CC(=O)N3CCC[C@H]3CO)O[C@@]3(C(=O)N(Cc4cccc(N5CCC5=O)c4)c4ccccc43)[C@@H]2C)cc1 | -1.26 | 0.124 (inactive) | -0.616 (inactive) | -7.33 (inactive) | 0.507 (inactive) | 1.23 (inactive) | 0.791 (inactive) | 0.473 (inactive) | -0.826 | -0.152 | 0.185 (inactive) | 0.543 | -2.04 | -3.58 (inactive) | 0.307 (inactive) | 0.429 (inactive)
7 | CN(C)CCCC[C@@H]1NC(=O)[C@@H]2C[C@H](C(=O)NCCCCCCN)[C@H](c3ccc(O)cc3)N2C1=O | -1.14 | 0.531 (inactive) | 0.427 (inactive) | -2.06 (inactive) | 0.643 (inactive) | 0.793 (inactive) | 0.254 (inactive) | -0.234 (inactive) | 0.109 | -0.157 | 0.674 (inactive) | 0.0252 | 0.0094 | -2.65 (inactive) | 0.136 (inactive) | -0.366 (inactive)
8 | C=C[C@@H](C)[C@@H](OC(=O)Nc1ccc(OC)cc1)c1ccc(O)c2ccccc12 | -1.42 | -18.5 (active) | -5.02 (inactive) | -3.79 (inactive) | 1.43 (inactive) | -22.2 (active) | 0.99 (inactive) | 0.224 (inactive) | -4.37 | -0.125 | 1.36 (inactive) | -0.0477 | -1.65 | -3.38 (inactive) | 0.453 (inactive) | 0.196 (inactive)
9 | Cc1ccc(N2C(=O)c3ccccc3[C@](C)(C(=O)NCCN3CCOCC3)[C@@H]2c2ccc(CO)cc2)nc1 | -0.946 | -0.574 (inactive) | 0.438 (inactive) | 0.255 (inactive) | 0.31 (inactive) | 0.548 (inactive) | -0.0943 (inactive) | -0.126 (inactive) | 0.274 | 0.086 | -0.772 (inactive) | 0.471 | -0.855 | -1.9 (inactive) | -0.217 (inactive) | -0.163 (inactive)
10 | [N-]=[N+]=Nc1ccccc1[C@H]1OC(c2ccc(OCCCO)cc2)=N[C@@]1(CCS(=O)(=O)c1ccccc1)C(=O)N1CCOCC1 | -0.512 | 0.917 (inactive) | -1.45 (inactive) | 0.499 (inactive) | 1.75 (inactive) | 1.45 (inactive) | 0.713 (inactive) | 0.187 (inactive) | -1.33 | 0.389 | 1.72 (inactive) | 0.562 | -2.04 | -1.14 (inactive) | -0.0149 (inactive) | 0.0382 (inactive)
11 | COCCOC(=O)N1C(=O)[C@@]2(c3cc(C#CCCO)ccc31)[C@H](C(=O)NC[C@H](O)c1ccccc1)[C@H]1C(=O)O[C@H](c3ccccc3)[C@H](c3ccccc3)N1[C@@H]2c1ccc(OCCO)cc1 | 0.76 | 0.757 (inactive) | 0.857 (inactive) | -0.689 (inactive) | 1.75 (inactive) | 1.21 (inactive) | 0.696 (inactive) | -0.567 (inactive) | 1.43 | 0.275 | -0.0001 (inactive) | 0.577 | -1.99 | -1.64 (inactive) | 0.0945 (inactive) | 0.298 (inactive)
12 | CCCCCN1CC=CC23O[C@@H]4C=CCCOC(=O)C4[C@H]2C(=O)N(CCCO)[C@@H]3C1=O (some centres not stated) | 0.457 | -0.613 (inactive) | 0.435 (inactive) | -1.36 (inactive) | -0.289 (inactive) | -0.126 (inactive) | -0.761 (inactive) | -0.251 (inactive) | -0.0665 | -0.162 | 0.0154 (inactive) | 0.466 | -1.54 | -3.33 (inactive) | -0.299 (inactive) | -0.688 (inactive)
13 | CCCC[C@@H]1C[C@H]1[C@@H](NC(=O)c1ccco1)c1ccccc1 | 1.39 | -3.05 (inactive) | 0.757 (inactive) | -1.19 (inactive) | -0.195 (inactive) | 0.586 (inactive) | -0.9 (inactive) | -0.569 (inactive) | 0.0092 | 0.171 | -0.153 (inactive) | -0.041 | -1.46 | -2.46 (inactive) | 0.243 (inactive) | 0.428 (inactive)
14 | O=C1OCCC/C=C\[C@H]2OC34C=CCN(Cn5nnc6ccccc65)C(=O)[C@H]3N(CCCO)C(=O)[C@@H]4C12 (some centres not stated) | 0.558 | 0.351 (inactive) | 0.42 (inactive) | -0.0502 (inactive) | 0.77 (inactive) | -0.44 (inactive) | 0.339 (inactive) | 0.0024 (inactive) | 0.702 | 0.301 | -0.021 (inactive) | 0.652 | -0.0008 | -4.13 (inactive) | 0.472 (inactive) | -0.103 (inactive)
15 | C[N+](C)(C)CCCC[C@@H]1NC(=O)[C@H]2C[C@@H](C(=O)O)[C@@H](c3cccc(OCCO)c3)N2C1=O | 0.352 | -1.32 (inactive) | 0.644 (inactive) | 0.16 (inactive) | 0.0751 (inactive) | -0.625 (inactive) | 0.406 (inactive) | 0.871 (inactive) | 0.773 | 0.353 | 3.68 (inactive) | 0.809 | -0.255 | -0.304 (inactive) | 0.336 (inactive) | 0.213 (inactive)
16 | C=C(C(=O)CC[C@@H](OC(=O)c1cccnc1)c1ccc(OCCO)cc1)C(C)C | -0.706 | -18.4 (active) | -0.446 (inactive) | -3.83 (inactive) | 0.907 (inactive) | -22.2 (active) | -0.706 (inactive) | -0.694 (inactive) | -1.56 | -0.184 | 1.15 (inactive) | 0.611 | -0.496 | -3.94 (inactive) | 1.38 (inactive) | 1.36 (inactive)
17 | O=c1cccc(-c2cccc3ccccc23)o1 | -0.0368 | -14.1 (active) | -0.0171 (inactive) | -2.39 (inactive) | 0.794 (inactive) | -1.95 (inactive) | -0.0645 (inactive) | -0.0042 (inactive) | 0.024 | 0.126 | -0.738 (inactive) | 0.454 | -0.796 | -1.69 (inactive) | -0.715 (inactive) | -1.06 (inactive)
